# Calls of active or inactive are those of the source.
# Experiments:
# Albumin (Bos taurus) = Albumin (Bos taurus) (UniProt P02769); experiment: bovine serum albumin binders on microarray, profiling panel, artefact control for SMM control protein annotation, biochemical, small-molecule microarray, Alexa647 label, 635/667 nm fluorescence (AID 1118); conditions: BSA-A647 binding, fluorescence 635 nm, higher = more signal;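 also: score merges 667 nm emission intensity and signal-to-noise per printed compound spot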
# Chain of Albumin (Bos taurus) (P02769 whole entry, looked up): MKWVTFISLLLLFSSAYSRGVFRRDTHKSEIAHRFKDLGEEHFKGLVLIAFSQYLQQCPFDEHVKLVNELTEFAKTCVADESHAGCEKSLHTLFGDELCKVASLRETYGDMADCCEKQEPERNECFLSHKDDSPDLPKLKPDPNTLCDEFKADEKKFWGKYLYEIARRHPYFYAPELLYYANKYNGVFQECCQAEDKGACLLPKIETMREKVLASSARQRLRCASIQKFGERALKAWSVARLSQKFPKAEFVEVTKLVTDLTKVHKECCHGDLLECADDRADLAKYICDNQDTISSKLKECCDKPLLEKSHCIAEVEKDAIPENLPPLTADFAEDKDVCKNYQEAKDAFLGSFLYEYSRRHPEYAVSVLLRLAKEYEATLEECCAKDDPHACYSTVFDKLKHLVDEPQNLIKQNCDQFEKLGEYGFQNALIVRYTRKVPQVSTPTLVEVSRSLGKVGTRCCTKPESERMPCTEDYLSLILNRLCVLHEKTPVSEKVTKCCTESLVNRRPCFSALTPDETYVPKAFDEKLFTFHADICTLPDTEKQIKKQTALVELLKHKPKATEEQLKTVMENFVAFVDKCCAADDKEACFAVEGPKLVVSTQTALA
# [1] = small-molecule microarray binders of probe aXIP, primary screen, biochemical, NeuroSMM set, 635/667 nm fluorescence (AID 1119); conditions: higher = more signal, called active from +8 up or from −8 down;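 also: probe is the protein aXip251-270 applied at 1 µg/mL to compound-printed slides; binding of probe to printed compounds measured as 667 nm fluorescence plus signal to noise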
# [2] = small-molecule binders of probe aNOTCH3, primary screen, biochemical, small-molecule microarray, 635/667 nm fluorescence (AID 1120); conditions: higher = more signal;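 also: probe is a biotin-tagged antibody raised against NOTCH3 rather than NOTCH3 protein; score merges spot fluorescence near 667 nm with spot signal to noise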
# [3] = small-molecule binders of probe aNOTCH2, primary screen, biochemical, small-molecule microarray, 635/667 nm fluorescence (AID 1121); conditions: higher = more signal;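 also: score merges feature fluorescence read at 667 nm with its signal to noise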
# [4] = molecular target: Carbonic anhydrase 2 (Homo sapiens) (UniProt P00918); experiment: CAII small-molecule binders, profiling panel, biochemical, small-molecule microarray, Alexa647-labelled CAII (AID 1122); conditions: CAII-A647 binding fluorescence, higher = more signal
# [5] = COS7 lysate on small-molecule microarray, probe aHis, 635 nm (AID 1123); conditions: COS7 cell lysate, fluorescence, higher = more signal;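 also: z-score combines 667nm fluorescence intensity with signal-to-noise per printed compound spot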
# [6] = compound binding in COS7 lysate, probe aLAP1, primary screen, cell lysate, small-molecule microarray (AID 1124); conditions: probe aLAP1, fluorescence, higher = more signal;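 also: lysate comes from COS7 cells expressing LAP1 and is applied at 0.3 µg/mL; score merges spot fluorescence near 667 nm with signal-to-noise over triplicate slides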
# Sam68 (KHDRBS1) = experiment: Sam68 small-molecule binders, primary screen, biochemical, small-molecule microarray, 635 nm fluorescence (AID 1125); conditions: small-molecule microarray binding, higher = more signal;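 also: score merges 667 nm channel intensity with signal to noise over triplicate slides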
# [7] = test system: Chordin-like protein 2 (CHRDL2); experiment: CHRDL2 small-molecule binders, primary screen, biochemical, small-molecule microarray, 635 nm fluorescence (AID 1126); conditions: small-molecule microarray binding, fluorescence 635 nm; higher = more signal;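 also: printed compound slides probed with Chrdl2 protein at 4 µg/mL for 1 h at 4 C; score merges 667 nm emission intensity with signal to noise over three replicate slides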
# [8] = molecular target: Concanavalin-A (Canavalia ensiformis) (UniProt P02866); experiment: ConA small-molecule binders, primary screen, artefact control for SMM control protein annotation, biochemical, small-molecule microarray, Alexa647 label, 635 nm (AID 1127); conditions: ConA-A647 binding fluorescence, higher = more signal;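 also: z combines 667 nm emission intensity with signal-to-noise across three replicate slides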
# Chain of Concanavalin-A (Canavalia ensiformis) (P02866 whole entry, looked up): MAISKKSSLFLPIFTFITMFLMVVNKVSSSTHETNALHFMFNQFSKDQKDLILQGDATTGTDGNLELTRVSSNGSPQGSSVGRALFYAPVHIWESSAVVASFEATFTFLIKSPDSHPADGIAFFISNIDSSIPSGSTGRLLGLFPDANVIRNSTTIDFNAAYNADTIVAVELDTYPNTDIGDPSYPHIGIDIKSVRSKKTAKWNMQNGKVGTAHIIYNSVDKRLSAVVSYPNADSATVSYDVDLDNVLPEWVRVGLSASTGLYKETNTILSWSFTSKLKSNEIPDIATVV
# [9] = anti-His antibody binders, primary screen, artefact control for SMM control protein annotation, biochemical, small-molecule microarray, 635 nm fluorescence (AID 1128); conditions: anti-His Alexa647 antibody binding, higher = more signal;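 also: score merges feature fluorescence with signal-to-noise for each printed compound spot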
# [10] = test system: Human papillomavirus type 1a E7 protein (residues 1-88); experiment: HPV1a E7 small-molecule binders, primary screen, biochemical, small-molecule microarray, residues 1-88, 635 nm (AID 1129); conditions: small-molecule microarray binding, fluorescence 635 nm; higher = more signal
# [11] = molecular target: Focal adhesion kinase 1 (Homo sapiens) (UniProt Q05397); experiment: small-molecule microarray binders of FAK, primary screen, biochemical, 635/667 nm fluorescence, BSA, DTT (AID 1130); conditions: PTK2 binding, 635 nm fluorescence, higher = more signal;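 also: composite of spot emission at 667 nm and signal to noise over triplicate slides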
# Chain of Focal adhesion kinase 1 (Homo sapiens) (Q05397 whole entry, looked up): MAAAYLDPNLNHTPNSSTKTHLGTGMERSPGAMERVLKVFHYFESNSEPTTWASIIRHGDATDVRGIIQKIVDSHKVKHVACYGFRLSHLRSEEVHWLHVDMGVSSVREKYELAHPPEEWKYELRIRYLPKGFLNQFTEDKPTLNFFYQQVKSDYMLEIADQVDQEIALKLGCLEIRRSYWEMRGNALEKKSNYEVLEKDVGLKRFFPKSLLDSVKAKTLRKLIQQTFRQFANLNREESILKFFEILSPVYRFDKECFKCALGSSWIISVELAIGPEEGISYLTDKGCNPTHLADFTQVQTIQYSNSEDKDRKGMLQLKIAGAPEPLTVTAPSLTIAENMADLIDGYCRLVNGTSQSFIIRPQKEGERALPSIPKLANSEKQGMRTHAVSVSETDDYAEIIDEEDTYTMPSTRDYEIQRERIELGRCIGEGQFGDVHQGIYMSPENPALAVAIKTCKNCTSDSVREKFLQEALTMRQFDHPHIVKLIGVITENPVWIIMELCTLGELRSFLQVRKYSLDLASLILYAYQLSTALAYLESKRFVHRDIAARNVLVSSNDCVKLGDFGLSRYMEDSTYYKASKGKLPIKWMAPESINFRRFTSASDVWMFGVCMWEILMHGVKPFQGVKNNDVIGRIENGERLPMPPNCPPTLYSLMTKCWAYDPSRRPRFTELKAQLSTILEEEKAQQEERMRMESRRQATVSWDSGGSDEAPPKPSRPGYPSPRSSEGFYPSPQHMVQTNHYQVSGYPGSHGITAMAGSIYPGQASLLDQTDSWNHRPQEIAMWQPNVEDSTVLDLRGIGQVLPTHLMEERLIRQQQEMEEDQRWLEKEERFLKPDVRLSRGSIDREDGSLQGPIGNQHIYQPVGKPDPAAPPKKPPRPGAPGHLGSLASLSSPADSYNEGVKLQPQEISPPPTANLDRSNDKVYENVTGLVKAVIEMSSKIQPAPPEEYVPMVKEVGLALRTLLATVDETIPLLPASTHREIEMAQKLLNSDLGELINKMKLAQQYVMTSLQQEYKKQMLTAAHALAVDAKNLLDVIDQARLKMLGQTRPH
# [12] = test system: Fibrinogen (Alexa647-labelled); experiment: fibrinogen binders on compound microarrays, profiling panel, artefact control for SMM control-protein annotation, biochemical, small-molecule microarray, 635/667 nm fluorescence (AID 1131); conditions: fibrinogen-A647 binding fluorescence, higher = more signal;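 also: z-score merges 667 nm fluorescence with per-spot signal-to-noise over triplicate slides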
# [13] = molecular target: Follistatin (Homo sapiens) (UniProt P19883); experiment: follistatin binders on small-molecule microarrays, primary screen, biochemical, small-molecule microarray, 635/667 nm fluorescence (AID 1132); conditions: FST binding, 635 nm fluorescence, higher = more signal
# Chain of Follistatin (Homo sapiens) (P19883 whole entry, looked up): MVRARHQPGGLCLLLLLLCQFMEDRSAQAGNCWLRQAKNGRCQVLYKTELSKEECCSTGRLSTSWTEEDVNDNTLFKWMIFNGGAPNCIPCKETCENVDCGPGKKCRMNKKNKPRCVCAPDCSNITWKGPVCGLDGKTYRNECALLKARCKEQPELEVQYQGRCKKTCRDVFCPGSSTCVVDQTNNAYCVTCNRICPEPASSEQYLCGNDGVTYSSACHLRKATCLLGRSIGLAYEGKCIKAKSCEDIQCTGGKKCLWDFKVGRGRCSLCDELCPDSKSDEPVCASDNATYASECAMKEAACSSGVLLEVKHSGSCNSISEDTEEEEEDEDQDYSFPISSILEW
# [14] = molecular target: Fibroblast growth factor 2 (Homo sapiens) (UniProt P09038); experiment: FGF2 binders on small-molecule microarrays, primary screen, biochemical, small-molecule microarray, 635/667 nm fluorescence (AID 1133); conditions: small-molecule microarray binding, FGF2, fluorescence 635/667; higher = more signal
# Chain of Fibroblast growth factor 2 (Homo sapiens) (P09038 whole entry, looked up): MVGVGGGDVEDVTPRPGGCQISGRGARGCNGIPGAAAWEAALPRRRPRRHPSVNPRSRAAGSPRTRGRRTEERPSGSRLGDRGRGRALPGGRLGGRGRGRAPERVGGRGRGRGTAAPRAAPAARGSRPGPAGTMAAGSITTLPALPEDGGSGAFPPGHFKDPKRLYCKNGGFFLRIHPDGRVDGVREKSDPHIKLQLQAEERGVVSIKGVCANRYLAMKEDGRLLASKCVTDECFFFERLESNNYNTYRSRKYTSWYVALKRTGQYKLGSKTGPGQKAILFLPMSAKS
# [15] = mitochondrial membrane potential change in A549 cells, profiling panel, cell-based, JC-1 fluorescence, basal, 24 h, 100 nL (AID 1138); conditions: higher = more signal;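 also: A549 lung adenocarcinoma cells under basal conditions with no added stimulus; test concentration not given here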
# Lefty1 = Lefty1 binders on small-molecule microarrays, primary screen, biochemical, small-molecule microarray, 635/667 nm fluorescence (AID 1139); conditions: small-molecule microarray binding, fluorescence 635/667; higher = more signal
# [16] = test system: wheat germ agglutinin (Triticum aestivum), Alexa647-labelled; experiment: wheat germ agglutinin binders on compound microarrays, profiling panel, artefact control for SMM control-protein annotation, biochemical, small-molecule microarray, 635/667 nm fluorescence (AID 1140); conditions: WGA-A647 binding, 635 nm fluorescence, higher = more signal;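 also: score merges 667 nm feature emission with signal to noise over triplicate slides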
# [17] = molecular target: Luciferin 4-monooxygenase (Photinus pyralis) (UniProt P08659); experiment: firefly luciferase enzyme inhibitors, primary screen, biochemical, luminescence, purified enzyme, 2006 set (AID 1141); conditions: SteadyGlo luminescence, 30 min, higher = more signal, called active from +8 up or from −8 down;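 also: cell-free assay with purified firefly luciferase at 100 ng per well in PBS; test concentration not given here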
# Chain of Luciferin 4-monooxygenase (Photinus pyralis) (P08659 whole entry, looked up): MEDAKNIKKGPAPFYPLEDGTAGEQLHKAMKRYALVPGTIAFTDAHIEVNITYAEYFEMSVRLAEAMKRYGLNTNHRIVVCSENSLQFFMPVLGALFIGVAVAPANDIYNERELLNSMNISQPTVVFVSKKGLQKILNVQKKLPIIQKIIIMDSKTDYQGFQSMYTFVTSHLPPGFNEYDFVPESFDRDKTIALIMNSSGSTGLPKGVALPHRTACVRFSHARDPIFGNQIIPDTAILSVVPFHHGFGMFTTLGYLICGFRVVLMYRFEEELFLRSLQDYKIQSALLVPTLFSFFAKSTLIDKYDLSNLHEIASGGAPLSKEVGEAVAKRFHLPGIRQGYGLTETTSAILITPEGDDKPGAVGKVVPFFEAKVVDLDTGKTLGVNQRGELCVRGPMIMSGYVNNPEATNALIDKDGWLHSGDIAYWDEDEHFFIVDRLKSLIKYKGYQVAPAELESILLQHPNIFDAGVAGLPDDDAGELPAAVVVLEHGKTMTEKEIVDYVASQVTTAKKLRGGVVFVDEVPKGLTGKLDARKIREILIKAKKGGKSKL
SMILES,composite z-score (Albumin (Bos taurus)),composite Z-score [1],composite z-score [2],composite z-score [3],composite z-score [4],composite z-score [5],composite z-score [6],composite z-score (Sam68 (KHDRBS1)),composite z-score [7],composite z-score [8],composite z-score [9],composite z-score [10],composite z-score [11],composite z-score [12],composite z-score [13],composite z-score [14],z-score [15],composite z-score (Lefty1),composite z-score [16],z-score [17]
CC(C)(C)N1CC=CC23O[C@@H]4/C=C\CCCOC(=O)C4[C@H]2C(=O)N(CCCCCO)[C@@H]3C1=O (stereo not given in full),-1.58,0.794 (inactive),-0.349,-0.126,0.941,-0.584,0.566,-0.484,-1.46,-1.46,-1.23,-0.75,-0.716,-0.865,-1.06,-0.594,-0.137,-1.4,-0.408,0.215 (inactive)
COc1ccc(CCNC(=O)[C@@H]2c3ccccc3C(=O)N(Cc3ccccc3OC)[C@H]2c2ccc(CO)cc2)cc1,0.454,0.511 (inactive),-0.176,-0.0068,0.533,1.59,0.886,1.28,-0.246,0.792,1.71,1.15,0.347,0.406,0.674,1.02,0.84,0.0605,0.655,0.256 (inactive)
O=C1C2C=CC(C(O)c3c(F)cccc3Cl)N(Nc3ccc([N+](=O)[O-])cc3)C2C(=O)N1c1ccccc1 (stereo not given),0.589,-0.0608 (inactive),0.465,-0.037,0.804,2.83,1.43,1.3,0.268,1.11,1.62,1.22,0.682,0.931,1.36,0.589,-0.514,0.948,0.844,1.67 (inactive)
COC(=O)[C@@]1(Cc2ccc(OC)cc2)[C@H]2c3cc(C(=O)N4CCCC4)n(Cc4ccc(Cl)c(C(F)(F)F)c4)c3C[C@H]2CN1C(=O)c1ccccc1,1.05,0.0685 (inactive),0.322,0.162,0.696,3.2,1.16,1.29,-0.754,1.2,1.27,1.19,0.421,0.972,1.34,0.433,1.38,0.125,1.07,0.166 (inactive)
C=CCN1C(=O)[C@]2(O[C@H](CCn3cc([C@H](O)c4ccccc4)nn3)[C@@H]([Si](C)(C)c3ccc(OC)cc3)[C@@H]2C)c2cc(NC(=O)c3ccc(OC)cc3)ccc21,0.55,0.24 (inactive),-0.0362,-0.135,0.015,1.02,-0.182,0.867,0.334,0.543,0.66,0.499,0.748,0.0903,1.23,0.307,0.997,0.794,0.422,-1.16 (inactive)
[N-]=[N+]=Nc1ccccc1C[C@]1(C(=O)N2CCOCC2)N=C(c2ccc(OCCCO)cc2)O[C@H]1c1ccccc1N=[N+]=[N-],0.832,0.317 (inactive),0.472,-0.14,0.648,3.09,0.654,1.28,0.86,1.15,2.37,1.19,1.08,0.96,1.41,1.79,0.268,1.41,0.97,-4.36 (inactive)
CN1C(=O)C2C=CC(C(O)c3ccc(-c4ccccc4)s3)N(NC(=O)OC(C)(C)C)C2C1=O (stereo not given),0.886,0.43 (inactive),0.435,0.164,0.689,1.65,0.714,1.23,0.0094,0.996,0.847,1.14,0.154,1.04,0.807,0.498,0.237,-0.0773,0.904,0.626 (inactive)
O=C(O)[C@H](Cc1ccccc1)n1cc(C2(O)CCCCC2)nn1,0.568,0.217 (inactive),0.0191,-0.147,0.54,1.46,0.0496,1.01,-0.0151,0.463,0.689,0.357,0.736,0.52,0.142,0.278,-0.141,0.676,0.0402,-0.0102 (inactive)
O=C(NCc1ccc(F)cc1)[C@H]1C[C@H]2C(=O)N3CCC[C@H]3C(=O)N2[C@H]1c1ccc(O)cc1,-1.3,0.081 (inactive),-0.303,-0.198,-0.0109,-0.136,1.09,-0.732,0.857,0.72,-0.279,-0.825,-0.753,0.137,0.699,0.75,-0.0591,-0.557,-0.554,-0.0877 (inactive)
C=C(CCCC)/C(=C/C[C@H](OC(C)=O)c1cccc(OCCO)c1)c1cnc2ccccc2c1,-0.0372,-0.325 (inactive),-0.135,-0.149,0.84,-0.66,-0.207,0.0549,0.466,0.116,-0.966,-0.263,-0.494,-0.785,0.389,-0.183,2.35,0.177,0.324,-1.29 (inactive)
CC(C)NC(=O)[C@@]1(c2ccc([N+](=O)[O-])cc2)CC(=O)N(CC23CC4CC(CC(C4)C2)C3)[C@@H]1c1ccc(CO)cc1,0.0436,0.655 (inactive),1.07,0.427,0.195,2.79,0.885,1.29,1.21,1.12,0.999,1.18,0.601,0.948,1.35,1.55,-0.237,1.51,0.738,0.346 (inactive)
